mHTT-CaM PPI inh: inhibitors of human mutant huntingtin-calmodulin interaction; P42858; AlphaScreen His-mHTT/GST-CaM binding, luminescence; inhibition, % at 15 µM; 3.6% of 190,000 active; AID 1671202;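 further: 0% = both proteins with DMSO and 100% = one protein alone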
Pf apPOL inh: Pf-apPOL DNA polymerase inhibition; 0.25% of 210,000 active; AID 1794808; inhibition, % at 10 µM; Recombinant Pf-apPOL, molecular beacon fluorescence, 1.5 h
Numbers without * were called inactive; . = not tested or not shown. Shown are actives, neighbours in structure and some others; about 3.6% of the full set was active somewhere. No stated cut-off is given here; in the data, active means inhibition above about 50%; inactive means the rest.

SMILES	mHTT-CaM PPI inh	Pf apPOL inh
Cc1ccccc1C1CCCN1C(=O)Cc1cccc(Cl)c1 (stereo not given)	7	-4
c1ccc2c3c([nH]c2c1)CN(Cc1ccsc1)CC3	15	-3
CC(C)C(=O)N1CC(C(=O)NCc2ccccc2)C(c2cccc(F)c2)C1 (stereo not given)	-4	-6
CN1OCC(S(=O)(=O)NCCc2ccccc2)C1c1ccc(Cl)cc1 (stereo not given)	-8	-5
COc1ccc(N2COc3ccc(OC)cc3C2)cc1	53*	-2
COC(=O)c1c(C)csc1NC(=O)CSCc1c(F)cccc1Cl	.	-4
CCOc1ccc(C(=O)N2CCc3c(c(C(=O)NCc4cccc(C)c4)nn3C)C2)cc1	-1	-11
O=C(NCc1ccncc1)c1cccc(N2CCNC(c3ccccc3)C2)n1 (stereo not given)	1	-13
CC(C)n1c(=O)c(NCc2cccc(F)c2)nc2ccncc21	-5	-22
CN1CCN(c2ccc(C(=O)c3ccc(Cl)cc3)cc2[N+](=O)[O-])CC1	62*	-7
COc1cccc(C2C3=C(Nc4ncnn42)c2ccccc2OC3c2ccccc2OC)c1 (stereo not given)	64*	-7
COC(=O)CNC(=O)N1CCC2(CC1)Nc1ccccc1-n1cccc12	47	0
O=c1[nH]c(O)c(C=C2C=Nc3ccccc32)[nH]1	.	-18
Cc1ccc2[nH]c3c(c2c1)CCC1C3=NNC1c1ccco1 (stereo not given)	79*	-4
CC(=O)Nc1cccc([N+](=O)[O-])c1[N+](=O)[O-]	.	-7
COc1ccc(C(=O)CC2(O)C(=O)Nc3ccccc32)cc1[N+](=O)[O-] (stereo not given)	-5	-15
COc1cccc(C2C=C(c3ccc(C)cc3)Nc3ncnn32)c1OC (stereo not given)	31	-2
CC(=O)COc1ccc2c(-c3cc4ccccc4oc3=O)cc(=O)oc2c1	11	-10
O=C(c1ccc(N2CCC3(CC2)OCCO3)c([N+](=O)[O-])c1)N1CCOCC1	1	-2
CN(C)N1C(=O)c2ccccc2C1=O	-15	-6
Cc1cc(O)cc2c1C(=O)C(=Cc1ccccc1)O2	0	-12
COc1ccc(CNc2ccc3[nH]ncc3c2)cc1C	65*	12
C#CCOc1c(Br)cc(/C=C2\C(=O)ON=C2C)cc1OCC	24	12
O=C(c1ccoc1)N1CCC(n2c(-c3ccco3)nc3cccnc32)C1 (stereo not given)	3	-4
CC(C)NC(=O)c1cc(S(=O)(=O)N2CCC3(CC2)OCCO3)ccc1F	-1	-3
SMILES	mHTT-CaM PPI inh	Pf apPOL inh
Cc1ccnc(NC(c2cccs2)c2ccc3cccnc3c2O)c1 (stereo not given)	100*	4
COc1ccccc1-c1nc(C2CCN(C(=O)Cc3ccc(C)cc3)CC2)no1	8	7
NNc1nc(-c2ccccc2)cs1	58*	-8
COc1cc(CN2COc3ccc4c(c3C2)OC(=Cc2ccco2)C4=O)cc(OC)c1OC	51*	-19
CC1CC(=O)Nc2c1c(NC(=O)c1ccc(S(=O)(=O)N3CCOCC3)cc1)nn2C (stereo not given)	100*	-6
CN(Cc1ccccc1)C(=O)Cn1cccc1-c1nnc(C2CC2)o1	-3	-3
O=C(Cn1cnc([N+](=O)[O-])n1)Nc1cc(Oc2cccc(Cl)c2)cc([N+](=O)[O-])c1	62*	3
Cc1ccc2ccc3ccc(C)nc3c2n1	1	.
Cn1nc(C(=O)NCc2ccc(F)cc2)c2c1CCN(C(=O)C1CCC1)C2	28	-8
Cc1ccc(CNC(=O)CN2CCN(C(=O)Nc3ccc(Cl)cc3)CC2=O)o1	-3	-6
CCN1c2cc(C)ccc2-n2cccc2C12CCN(C(=O)NCCc1ccccc1)CC2	94*	-2
COc1cccc(CN2CCc3nc(Nc4ccc(F)cc4)ncc3C2)c1OC	100*	-3
COc1ccc(N2C(N)=C(C#N)C(c3ccc(Br)cc3)C3=C2CCCC3=O)cc1 (stereo not given)	25	-5
COc1ccc(Cl)cc1NC(=O)N1CCN(c2nc3ccccc3[nH]2)CC1	-10	-1
Fc1cccc(-n2cc(-c3noc(-c4ccccc4F)n3)nn2)c1	-13	-3
CCN(CC)CCNC(=O)CN1N=C(c2ccc(Cl)cc2)CCC1=O	0	-92
COc1cccc(C2C(C(=O)Nc3ccccc3)=C(C)Nc3nc(-c4ccccc4)nn32)c1OC (stereo not given)	70*	7
Cc1ccc(C2CCCN2C(=O)Cc2ccc(F)cc2)cc1 (stereo not given)	11	-5
O=C(c1cccc(Cl)c1)N1CCC(CCOc2ccncc2)CC1	4	-2
COc1ccc(Cl)cc1S(=O)(=O)n1nnc2ccccc21	18	-1
Cc1ccc(-c2csc(=Nc3cccc(Cl)c3)n2CCO)cc1	93*	-4
Cc1ccc2[nH]c3c(c2c1)CCC3O (stereo not given)	78*	-4
COc1ccc(C2(CNC(=O)c3ccc(OC)c([N+](=O)[O-])c3)CCCC2)cc1OC	9	1
CC1=NOC(=O)/C1=C/c1ccc(OCc2cccc(F)c2)c(Br)c1	31	-2
CC(=O)Nc1ccc(S(=O)(=O)N2CCC(c3nc4ccncc4n3CC(C)C)C2)cc1 (stereo not given)	-4	-4
SMILES	mHTT-CaM PPI inh	Pf apPOL inh
CCCn1cnnc1C1CCCCN1C(=O)CCc1ccccc1OC (stereo not given)	4	-1
Cc1ccc(-c2nnc(N3CCC(C(=O)NCc4ccccn4)CC3)o2)cc1	76*	-8
COc1cccc(/C=C2\N=C(c3cc(OC)cc(OC)c3)OC2=O)c1	12	3
COc1ccc(C(=O)Nc2cc(C)c(C)cc2O)cc1Cl	10	6
CC1(C)CC(=O)C2=C(C1)Nc1ccc3ncccc3c1C2c1ccccn1 (stereo not given)	1	-1
COc1ccc(N(C(C)C(=O)Nc2ccc(Br)cc2)S(C)(=O)=O)cc1 (stereo not given)	2	-4
COc1ccc(OCCCOc2ccc([N+](=O)[O-])cc2Cl)cc1	30	-1
OC(COc1ccc(F)cc1)CN1CCN(c2cccc(Cl)c2)CC1 (stereo not given)	81*	-2
Cc1cccc(CNC(=O)c2nn(C)c3c2CN(C(=O)COc2cccc(C)c2)CC3)c1	76*	-5
COc1cc(O)c(C(CCN2CCCC(C)C2)c2cc(OC)c(OC)c(OC)c2)c(OC)c1 (stereo not given)	9	-6

Source: PubChem BioAssay
